# Data taken from PubChem BioAssay AID624255 (Broad Institute, 2012).
# “And” between values parts separate entries of the source, which are not always exact repeats. Equal entries are not always repeated. Out of some 77,000 compounds screened, about 4,600 (6%) were called active. Another 1% or so got no clear call; they are omitted.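 The calls were made as follows: active = mean inhibition above about 93%, with at least 55% of replicates each passing it (limit read from the data, passing the limit was not always enough); inconclusive = only one of those two conditions holds; inactive = neither condition holds.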 This excerpt belongs to a sample that is enriched for actives. A structure can be active in one record and inactive in another.
# Experiment: T. cruzi intracellular proliferation inhibitors, primary screen, cell-based, beta-gal Tulahuen parasites, NIH3T3 host, luminescence (AID 624255)
# Conditions: T. cruzi beta-gal in NIH3T3, GalScreen luminescence, 90 h; at 8.34 µM; stronger effect = higher value
row,SMILES,inhibition
1,C[C@@H]1CCCCO[C@@H](CN(C)S(C)(=O)=O)[C@H](C)CN([C@@H](C)CO)C(=O)c2cc(NS(=O)(=O)c3cccs3)ccc2O1,-8.12% (inactive)
2,C[C@H](O)C#Cc1cnc2c(c1)C(=O)N([C@H](C)CO)C[C@H](C)[C@@H](CN(C)C(=O)Nc1ccc(F)cc1)O2,41% (inactive)
3,COc1ccc(S(=O)(=O)Nc2ccc3c(c2)C(=O)N([C@@H](C)CO)C[C@H](C)[C@@H](CN(C)S(=O)(=O)c2ccc(F)cc2)OCCCC[C@H](C)O3)cc1,85% (inactive)
4,CO[C@H]1CN(C)C(=O)c2ccc(NS(C)(=O)=O)cc2OC[C@H](C)N(C(=O)C2CCC2)C[C@H]1C,11% (inactive)
5,Cc1ccc(S(=O)(=O)N(C)C[C@@H]2Oc3ncc(-c4cc5ccccc5o4)cc3C(=O)N([C@H](C)CO)C[C@@H]2C)cc1,117% (active)
6,CC(=O)N1[C@@H](CO)[C@H](c2ccccc2)[C@@H]1CN(C(=O)c1ccccc1)C(C)C,26.7% (inactive)
7,C[C@@H]1CN([C@H](C)CO)S(=O)(=O)c2ccc(C#C[C@@H](C)O)cc2O[C@@H]1CN(C)Cc1ccc(-c2ccccc2)cc1,73.7% (inactive) and 125% (active)
8,C[C@@H]1CN([C@@H](C)CO)S(=O)(=O)c2ccc(-c3ccncc3)cc2O[C@@H]1CN(C)C(=O)Nc1ccc(F)cc1,100% (active)
9,O=C(NCC1CC1)[C@@H]1[C@@H](CO)[C@@H]2Cn3c(ccc(-c4ccncc4)c3=O)[C@H]1N2Cc1nccs1,32.5% (inactive)
10,CO[C@@H]1CN(C)C(=O)c2cc(NC(=O)C3CCC3)ccc2OC[C@H](C)N(Cc2nccs2)C[C@H]1C,-2.54% (inactive)
11,C[C@H](CO)N1C[C@H](C)[C@@H](CN(C)S(=O)(=O)c2ccccc2F)Oc2ncc(C#Cc3ccccc3F)cc2C1=O,112% (active)
12,CCCN1C[C@H](C)[C@H](OC)CN(C)C(=O)c2cc(NC(=O)C3CCOCC3)ccc2OC[C@@H]1C,-22.2% (inactive)
13,C[C@H](O)C#Cc1ccc2c(c1)O[C@@H](CN(C)CC1CCCC1)[C@H](C)CN([C@@H](C)CO)S2(=O)=O,13.4% (inactive)
14,C[C@@H]1CN([C@@H](C)CO)C(=O)c2cc(NC(=O)Nc3ccc4c(c3)OCO4)ccc2O[C@@H](C)CCCCO[C@H]1CN(C)C(=O)Nc1ccc(C(F)(F)F)cc1,105% (active)
15,CN1c2ccc(C#Cc3cccnc3)cc2[C@@H]2[C@@H](CCN2S(=O)(=O)c2ccccc2)[C@H]1CO,89.6% (inactive)
16,CC(C)CC#Cc1ccc2c(c1)O[C@@H](CN(C)C(=O)Nc1ccccc1F)[C@@H](C)CN([C@@H](C)CO)S2(=O)=O,83.3% (inactive)
17,C/C=C/c1ccc([C@@H]2[C@@H](CO)N(C(=O)CC)[C@H]2CN(C)C(=O)C2CC2)cc1,15% (inactive)
18,C[C@H](CO)N1C[C@H](C)[C@@H](CN(C)C(=O)Nc2ccc3c(c2)OCO3)OCCCC[C@H](C)Oc2ccc(NC(=O)Nc3ccc4c(c3)OCO4)cc2C1=O,66.3% (inactive)
19,CC(C)NC(=O)N1[C@H](C#N)[C@@H](c2ccc(-c3ccc(F)cc3)cc2)[C@H]1CO,34.6% (inactive)

row,SMILES,inhibition
1,CC(=O)N(C)C[C@H]1Oc2cc(C#CC3CC3)ccc2S(=O)(=O)N([C@H](C)CO)C[C@@H]1C,21.1% (inactive)
2,CNC(=O)C[C@H]1CC[C@@H]2[C@H](COc3ccc(NC(=O)C(C)C)cc3C(=O)N2C)O1,-65% (inactive)
3,C[C@@H]1CN([C@@H](C)CO)C(=O)c2cc(NS(=O)(=O)c3cn(C)cn3)ccc2O[C@@H](C)CCCCO[C@@H]1CN(C)Cc1ccncc1,-84.1% (inactive)
4,CCNC(=O)C[C@@H]1CC[C@H]2[C@@H](COc3ccc(NC(=O)c4ccccc4Cl)cc3C(=O)N2C)O1,1.97% (inactive)
5,COc1cccc(-c2ccc3n(c2=O)C[C@@H]2[C@@H](CO)[C@H](C(=O)N4CCCCC4)N[C@H]32)c1,13.4% (inactive)
6,Cc1cccc(S(=O)(=O)N2C[C@H]3[C@@H](c4ccccc42)[C@H](CO)N3Cc2ccc3c(c2)OCO3)c1,72.7% (inactive)
7,COc1ccc(CN(C)C[C@@H]2OCCCC[C@H](C)Oc3ccc(NC(=O)c4ccccc4)cc3C(=O)N([C@H](C)CO)C[C@H]2C)cc1,76.8% (inactive)
8,O=C(Cc1ccncc1)NCC[C@@H]1CC[C@H](NC(=O)Nc2ccc(Cl)cc2)[C@@H](CO)O1,37% (inactive)
9,CCNC(=O)C[C@@H]1CC[C@@H]2[C@@H](COc3ccc(NC(=O)Nc4ccccc4F)cc3C(=O)N2C)O1,19.6% (inactive)
10,N#C[C@@H]1[C@@H](c2ccc(C3=CCCC3)cc2)[C@@H](CO)N1C(=O)C1CCCC1,34.1% (inactive)
11,O=C(Nc1cc(F)ccc1F)N1CCCCN2[C@H](CO)[C@@H](c3ccc(-c4cccnc4)cc3)[C@@H]2C1,69.1% (inactive)
12,COc1cccc(S(=O)(=O)N[C@H]2CC[C@@H](CC(=O)NCc3ccc(F)cc3)O[C@@H]2CO)c1,47.6% (inactive)
13,O=C(Nc1ccc(-c2ccccc2)cc1)[C@@H]1[C@@H](CO)[C@@H]2Cn3c(cccc3=O)[C@H]1N2Cc1ccncc1,10.3% (inactive)
14,C[C@@H]1CN([C@@H](C)CO)S(=O)(=O)c2ccc(C#CCC3CCCC3)cc2O[C@H]1CN(C)C(=O)CC1CC1,116% (active)
15,CCCC#Cc1ccc2c(c1)O[C@@H](CN(C)C(=O)c1ccccc1F)[C@H](C)CN([C@H](C)CO)S2(=O)=O,97.6% (active)
16,CCCC#Cc1cnc2c(c1)C(=O)N([C@H](C)CO)C[C@H](C)[C@@H](CN(C)Cc1ccccc1)O2,18.3% (inactive)
17,Cc1noc(C)c1NC(=O)Nc1ccc2c(c1)C(=O)N([C@@H](C)CO)C[C@@H](C)[C@H](CN(C)C(=O)Nc1ccc(C(F)(F)F)cc1)OCCCC[C@@H](C)O2,27.1% (inactive)
18,C/C=C/c1ccc2c(c1)O[C@H](CN(C)C(=O)Nc1ccccc1)[C@H](C)CN([C@@H](C)CO)S2(=O)=O,45.2% (inactive)
19,CC(C)(O)C#Cc1ccc([C@@H]2[C@H](CO)N3CCCCN(C(=O)c4cccc(F)c4)C[C@@H]23)cc1,112% (active)

row,SMILES,inhibition
1,CC=Cc1ccc2n(c1=O)C[C@H]1[C@H](CO)[C@@H](C(=O)NC3CCCC3)N(Cc3ccncc3)[C@@H]21 (mixture of isomers),-33.3% (inactive)
2,C[C@@H]1CN([C@@H](C)CO)C(=O)c2cc(C#CC(C)(C)O)cnc2O[C@@H]1CN(C)C(=O)C1CCOCC1,-1.59% (inactive)
3,C[C@@H]1CN([C@@H](C)CO)S(=O)(=O)c2ccc(C#Cc3ccc(F)cc3)cc2O[C@H]1CN(C)C(=O)NC1CCCC1,114% (active)
4,CC(=O)N1[C@H](C(=O)N(C)C)[C@@H](CO)[C@@H]2Cn3c(ccc(-c4ccccc4)c3=O)[C@@H]21,16.7% (inactive)
5,COc1ccc(-c2ccc3c(c2)[C@H]2[C@H](CCN2S(=O)(=O)c2ccccc2F)[C@H](CO)N3)cc1,14.9% (inactive)
6,CCCC#Cc1ccc([C@H]2[C@@H](CO)N(C(=O)C3CC3)[C@H]2C#N)cc1,74.3% (inactive)
7,O=C(C[C@@H]1C[C@@H]2c3cc(NC(=O)NC4CCCC4)ccc3O[C@@H]2[C@@H](CO)O1)NCc1ccccc1,52.2% (inactive)
8,C[C@@H]1CN([C@H](C)CO)C(=O)c2cc(C#CC3CCCC3)cnc2O[C@H]1CN(C)C(=O)C1CC1,32.3% (inactive)
9,CCC(=O)N1CCCCN2[C@H](C1)[C@@H](c1ccc(C#CCOC)cc1)[C@@H]2CO,14% (inactive)
10,C[C@@H](NC(=O)[C@H]1[C@H](CO)[C@H]2Cn3c(cccc3=O)[C@H]2N1C(=O)C1CC1)c1ccccc1,-11.1% (inactive)
11,CCCN(C)C[C@@H]1Oc2cc(C#Cc3ccc(F)cc3)ccc2S(=O)(=O)N([C@H](C)CO)C[C@H]1C,100% (active)
12,O=C(c1cccc(F)c1)N1CCCCN2[C@H](CO)[C@H](c3ccc(-c4ccncc4)cc3)[C@H]2C1,99.9% (active)
13,CN1C(=O)c2cc(NC(=O)Nc3ccccc3F)ccc2OC[C@H]2O[C@H](CC(=O)NCc3ccc(-c4ccccc4)cc3)CC[C@H]21,101% (active)
14,CCCC#Cc1ccc([C@H]2[C@@H](CO)N3CCCCN(S(=O)(=O)Cc4ccccc4)C[C@H]23)cc1,54.7% (inactive)
15,C[C@@H](NC(=O)C[C@@H]1C[C@H]2c3cc(NC(=O)C4CCC4)ccc3O[C@H]2[C@@H](CO)O1)c1ccccc1,-32.2% (inactive)
16,C[C@@H]1CCCCO[C@@H](CN(C)S(=O)(=O)c2ccc(Cl)cc2)[C@H](C)CN([C@@H](C)CO)C(=O)c2cc(NC(=O)Cc3ccccc3)ccc2O1,98.6% (active)
17,Cc1noc(C)c1NC(=O)Nc1ccc2c(c1)C(=O)N([C@H](C)CO)C[C@@H](C)[C@H](CN(C)C(=O)Nc1cccc3ccccc13)OCCCC[C@@H](C)O2,80.3% (inactive)
18,C[C@@H]1CN([C@H](C)CO)C(=O)c2cc(NC(=O)c3ccccc3)ccc2O[C@@H](C)CCCCO[C@H]1CN(C)C(=O)c1ccncc1,-20.8% (inactive)
19,CC(C)C#Cc1ccc2c(c1)O[C@H](CN(C)CC1CCOCC1)[C@@H](C)CN([C@H](C)CO)S2(=O)=O,93.8% (inactive)
